Source: PubChem BioAssay
AI-2 QS modul: Vibrio harveyi AI-2 quorum sensing modulators, primary screen, JMH597 strain, luminescence/OD600 ratio; Vibrio harveyi JMH597 AI-2 luminescence/OD600 ratio, 9 h; stronger effect = lower value; strain lacks LuxN and CqsS sensors; 0 = neutral-control median; 300,000 tested, 0.4% active; activity change, % at 7.5 µM; AID 2094, 2009; in the data active = activity change below about -75%, passing the limit was not always enough;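 note: luminescence divided by OD600 gain over 9 h not by final OD600 alone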
H9c2 protect: cardioprotection against H2O2-induced cell death, primary screen, uHTS, H9c2 cells, ATPLite luminescence; 360,000 tested, 0.63% active; protection from H2O2 cell death, % at 20 µM; H9c2 cardiomyocytes, H2O2 injury protection, 2 h;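 active = compounds giving at least 50% protection of heart cells from peroxide-induced death in the single-dose screen, raw or plate-pattern-corrected value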;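 note: 0% = DMSO wells with peroxide and 100% = DMSO wells without peroxide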
AHR act: AHR activators, primary screen, cell-based, luminescence, luciferase reporter, human; AHR-responsive luciferase reporter cells; 320,000 tested, 2.5% active; AID 2796, 2010; activation, % at 5 µM; Aryl hydrocarbon receptor (Homo sapiens), P35869; in the data active = activation above about 47%;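 note: 0% = vehicle wells and 100% = reference agonist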
Target sequence (P35869 whole entry, looked up): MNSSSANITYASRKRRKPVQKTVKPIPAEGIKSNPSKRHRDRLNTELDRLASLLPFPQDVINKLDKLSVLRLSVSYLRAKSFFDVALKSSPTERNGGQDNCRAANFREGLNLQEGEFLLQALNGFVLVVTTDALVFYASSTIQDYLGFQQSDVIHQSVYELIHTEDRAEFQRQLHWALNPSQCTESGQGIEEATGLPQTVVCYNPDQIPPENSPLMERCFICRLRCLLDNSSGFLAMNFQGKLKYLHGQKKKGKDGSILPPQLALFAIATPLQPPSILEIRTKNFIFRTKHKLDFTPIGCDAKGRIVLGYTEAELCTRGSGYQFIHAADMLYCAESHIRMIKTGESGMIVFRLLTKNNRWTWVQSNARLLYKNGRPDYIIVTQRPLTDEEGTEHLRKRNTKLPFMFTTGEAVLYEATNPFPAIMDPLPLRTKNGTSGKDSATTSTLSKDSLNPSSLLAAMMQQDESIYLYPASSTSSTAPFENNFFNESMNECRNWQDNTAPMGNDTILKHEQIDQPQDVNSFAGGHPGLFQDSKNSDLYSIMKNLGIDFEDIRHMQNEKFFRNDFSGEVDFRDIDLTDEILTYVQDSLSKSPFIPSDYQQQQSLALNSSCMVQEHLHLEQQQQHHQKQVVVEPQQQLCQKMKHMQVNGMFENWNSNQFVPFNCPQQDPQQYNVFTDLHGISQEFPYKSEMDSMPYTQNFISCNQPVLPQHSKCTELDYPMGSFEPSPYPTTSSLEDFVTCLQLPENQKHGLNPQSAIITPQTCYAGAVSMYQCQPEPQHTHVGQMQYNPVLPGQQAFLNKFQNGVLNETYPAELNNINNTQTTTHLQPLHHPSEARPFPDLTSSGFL
GRIN3A LBD mod: binders of NR3A ligand-binding domain, primary screen, biophysical, differential scanning fluorimetry, uHTS; Glutamate receptor ionotropic, NMDA 3A (GRIN3A) ligand-binding domain; NR3A LBD differential scanning fluorimetry, Tm shift; 0% = protein alone, 100% = glycine-bound protein; Tm shift relative to glycine control, % at 25 µM; 340,000 tested, 2.5% active;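 active = melting temperature shift of at least 10% of the positive control shift, at one fixed dose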
NTR1 ag: agonists of human NTR1, primary screen, imaging, U2OS cells, beta-arrestin-GFP, high content; NTR1-U2OS beta-arrestin-GFP spot imaging, agonist mode; Neurotensin receptor type 1 (Homo sapiens), P30989; 330,000 tested, 0.17% active; activation, % at 20 µM;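 active = activation at or above 40% of the spot to cytoplasm intensity ratio, with at least 20 cells analyzed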;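 note: 0% = DMSO without peptide and 100% = 100 nM NTR1 peptide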
SUMO Mot1 rescue: yeast Mot1-301 growth rescue at high temperature, primary screen, SUMOylation pathway inhibitor project, S. cerevisiae, ATP luminescence, 38.5C; S. cerevisiae Mot1-301 growth rescue; percent above DMSO median, 100 means doubled; growth rescue, % at 18.8 µM; 320,000 tested, 1% active;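 active = every valid replicate shows activation above 250% relative to neutral control wells; inactive = the rest, any valid replicate at or below 250%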;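 note: OY570 slx delta 5 strain wells were the positive control but not used for scaling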
* = called active by the depositor; . = no result given. This is a sample that favours compounds with a hit; in the whole collection about 6.2% have one here.

SMILES	AI-2 QS modul	H9c2 protect	AHR act	GRIN3A LBD mod	NTR1 ag	SUMO Mot1 rescue
C1CCCCCC(NCCN2CCNCC2)CCCCC1	12.9	-4.3	-0.2	0.0	5.3	-4.2
COc1ccc(NC(=O)COC(=O)CCc2nc3ccccc3c(=O)[nH]2)cc1Cl	.	33.0	3.4	0.3	2.3	189.6
CCC(c1nnnn1Cc1ccc(OC)cc1)N(CCCO)Cc1cc2cc3c(cc2[nH]c1=O)OCO3 (stereo not given)	12.3	-0.8	26.6	-3.7	0.5	-13.4
COc1ccc(NS(=O)(=O)c2ccc(Cl)c(N)c2)cc1Br	16.3	-10.6	8.1	2.1	0.7	-0.4
CC(C)=CCCC(C)=CCN1C(=O)CN(C)C1=O	.	-7.5	.	.	.	.
O=[N+]([O-])c1cccc(-c2nc(-c3cccs3)c(-c3cccs3)[nH]2)c1	10.3	-27.7	63.3*	6.3	27.3	-1.6
CC1(C(=O)NCc2ccc(Cl)cc2)CCN1C(=O)Cc1ccc(Cl)cc1Cl (stereo not given)	.	-0.7	.	.	.	.
CCc1ccc(C(C)NC(=O)c2cc(C)oc2C)cc1 (stereo not given)	10.0	55.8*	1.4	0.1	-0.6	-10.4
COc1ccccc1C(=O)NNC(=O)c1ccccc1F	-0.9	-0.9	37.4	-0.1	0.4	-10.1
O=C(Nc1cccc(O)c1)c1cccc(NC(=O)c2cccs2)c1	13.5	-2.7	2.0	27.9*	-0.8	-0.1
Cc1ccc(Cn2c(=O)c3cccnc3n(CC(=O)Nc3cccc(C(F)(F)F)c3)c2=O)cc1	18.6	-1.9	-0.9	22.8*	0.3	-3.8
NC(=O)N/N=C/c1ccc(-c2cccc(C(F)(F)F)c2)o1	3.4	1.4	78.4*	-1.4	0.7	4.9
COCCNC(=O)C1CCCN(Cc2ccccc2F)CC1 (stereo not given)	.	4.1	.	.	.	.
COCCn1c(=NC(=O)CCS(=O)(=O)c2ccccc2)sc2c(OC)ccc(OC)c21	13.7	19.9	51.0*	3.1	1.9	6.2
NC(=O)C1CCN(Cc2ccc(OCc3ccccc3)cc2)CC1	-9.6	4.4	4.3	1.3	1.0	8.4
COc1ccc2[nH]c(=O)c(-c3nnn(-c4ccccc4)n3)cc2c1	7.4	12.7	10.3	0.1	1.5	-14.0
COc1ccc(CCC(=O)Nc2ccc3c(c2)OCO3)cc1OC	11.8	0.1	-1.8	-0.7	5.5	-17.2
COc1ccc2c(c1)CN(C)S(=O)(=O)c1ccccc1-2	.	3.1	.	12.7*	2.1	.
CCOC(=O)c1cnc2ccc(OCC)cc2c1N(C)Cc1ccccc1	23.0	-9.5	6.9	11.2*	12.2	19.6
Cc1ccc(/C=C/C(=O)NC2=NCCS2)cc1	10.9	-21.8	2.7	-0.6	3.6	20.7
O=C(N=Nc1c(O)[nH]c2ccccc12)c1cc(-c2cccs2)[nH]n1	17.2	14.3	83.8*	22.3*	2.3	10.6
CCn1c2ccccc2c2cc(NC(=O)CSc3nnc(-c4cccc(OC)c4)n3N)ccc21	10.6	25.5	63.9*	-3.4	11.6	53.2
Cc1cccc(NC(=O)CCC(=O)N/N=C/c2ccc(O)cc2O)c1	15.2	69.3*	8.9	5.3	-0.8	19.5
CC12CCC(=O)N1C(C(=O)Nc1ccc(S(=O)(=O)N3CCCCC3)cc1)CS2 (stereo not given)	-32.6	-2.0	0.3	3.3	-0.3	-9.1
COc1cccc(COc2cc3ccccc3nc2C)c1	-89.1*	-14.5	-10.4	1.8	4.7	384.8
SMILES	AI-2 QS modul	H9c2 protect	AHR act	GRIN3A LBD mod	NTR1 ag	SUMO Mot1 rescue
N#Cc1cc2c(N)c(C(=O)Nc3ccccc3)sc2nc1N	12.5	.	64.2*	.	-1.5	-1.8
Cc1cccc(N2CCN(C(=O)C3CCN(c4ncnc5c4nc4n5CCCCC4)CC3)CC2)c1C	12.6	-5.3	-1.4	-0.1	16.6	-8.7
Cc1cc2n(n1)SC(Nc1cccc3ccccc13)N2 (stereo not given)	9.4	-4.9	53.2*	1.6	9.8	-8.4
N/C(=N\OC(=O)c1ccc(F)cc1)c1ccc(Br)cc1	14.7	-11.5	52.2*	2.0	0.7	-7.7
CN1CCN(C(=O)c2cc3cc(Cl)ccc3[nH]2)CC1	-31.4	6.0	15.4	1.6	-0.4	107.7
CCN(CC(=O)Nc1ccc(OC)cc1)C(=O)c1cc(-c2cccs2)nn1-c1ccccc1	24.1	69.3*	-2.2	1.7	3.6	-8.7
CN1CCc2c(sc(/N=C/c3c[nH]c4ccccc34)c2C(N)=O)C1	13.2	1.8	75.9*	-0.1	-0.3	6.3
O=C(COc1ccccc1)Nc1nc(-c2cccs2)cs1	8.5	4.0	4.4	-4.5	6.6	8.5
O=C(Nc1ccc(NC(=O)c2sc3ccccc3c2Cl)cc1)c1ccco1	26.1	-1.3	4.0	28.6*	-0.4	-11.4
COc1ccc(N2CCN(c3nccs3)CC2)cc1	.	-1.5	-8.4	-2.2	0.8	2.9
CC(C)(C)OC(=O)NCc1ccc(NC(=O)c2nc[nH]c2C(=O)Nc2cc(Br)ccc2F)cc1	.	4.2	.	.	.	.
CSCCC(NC(=O)COc1ccccc1)C(=O)N(C)Cc1cccc(F)c1 (stereo not given)	.	6.2	24.9	1.1	2.8	-9.3
Nc1c(C(=O)N/N=C/c2ccccc2)cnn1-c1ccccc1	2.6	3.1	7.7	14.8*	0.9	-6.0
CC(C)(C)C(=O)N1CCN(c2ccc(NC(=O)c3ccco3)cc2)CC1	25.6	1.8	-0.6	2.5	-0.6	15.4
O=C(O)c1cc(N/N=C/c2c[nH]c3ccccc23)ccc1Cl	3.1	-2.2	58.1*	21.7*	-1.0	12.3
O=C(Nc1ccc2nc(-c3cccnc3)[nH]c2c1)c1ccco1	0.0	23.3	-2.2	-4.8	0.0	-2.4
COc1ccc(NC(=O)CSc2nnc(Cn3cnc([N+](=O)[O-])n3)n2C)cc1	18.6	3.2	1.0	-2.4	4.7	343.9*
NC(=O)CC1Nc2cccc3cccc(c23)NC1=O (stereo not given)	10.6	0.4	50.8*	-1.8	0.1	-6.4
CC(C)C(=O)NNc1nc2ccccc2s1	8.9	-3.0	7.2	-1.0	0.6	-8.7
CC(NC(=O)C1CCCN(S(=O)(=O)c2cccs2)C1)c1ccccc1 (stereo not given)	17.4	6.1	0.3	1.5	2.2	-3.5
O=[N+]([O-])c1ccccc1C(O)Cc1ccccn1 (stereo not given)	.	6.8	.	3.3	.	.
Cc1cc(Cl)ccc1OCCCC(=O)OCC(N)=O	11.0	8.1	-0.4	-0.4	-1.2	-4.7
CSc1ccc(C2Nc3cccc4cccc(c34)N2)cc1	14.6	-4.2	30.9	7.8	1.2	6.0
